Measured values from PubChem BioAssay (NCATS).
Inconclusive results are not listed. Activity calls are given as the source filed them. Calls come from the whole dose curve; as a rule, active = well fitted cell-killing curve with a large enough effect; inconclusive = small, poorly fitted or top-dose-only effect, or effect the other way; inactive = flat fitted curve, though single readings scatter.

Key:
Assay in all cases: Primary qHTS to identify gynecologic anti-cancer compounds using libraries of approved drugs and bioactive compounds (AID 1345084); note: nearly all actives have a fitted effect of over 55% in size
Conditions in all cases: Gynecologic cancer cell panel viability, ATPlite luminescence, 48 h; series mostly up to 57.5 µM
OV90 = system: OV90
Method in brief: (§1)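 Five-concentration response, 48 h; readout is ATP-driven luciferase luminescence.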

PA-1 = system: PA-1
Method in brief: as §1

SKOV3 = system: SKOV3
Method in brief: as §1

Tov-21-G = system: Tov-21-G
Method in brief: as §1

Tov112D = system: Tov112D
Method in brief: as §1
% is set by controls: 0 for no effect and ±100 for the full control effect.

CC1=CCC2C(C)(CO)CCCC2(C)C1CC12OC1C(O)C(CO)=CC2O (stereo not given)
inactive: Potency (OV90) | Potency (PA-1) | Potency (SKOV3) | Potency (Tov-21-G) | Potency (Tov112D)

CC(=O)OCC(=O)O[C@@H]1[C@H]2[C@@H](OC(=O)c3ccccc3)[C@@H](C)C[C@]2(O)[C@H](OC(C)=O)C2(C)[C@H]3CC(C)(C)C(=O)[C@@H]3CC1(OC(C)=O)[C@@H]2OC(C)=O (stereo not given in full)
inactive: Potency (OV90) | Potency (PA-1) | Potency (SKOV3) | Potency (Tov-21-G) | Potency (Tov112D)

C[C@@H]1C/C=C/C=C\C=C\C=C\[C@H](O[C@@H]2O[C@H](C)[C@@H](O)[C@H](N)[C@@H]2O)C[C@@H]2O[C@](O)(C[C@@H](O)C[C@H]3O[C@@H]3/C=C/C(=O)O1)C[C@H](O)[C@H]2C(=O)O
inactive: Potency (OV90) | Potency (PA-1) | Potency (SKOV3) | Potency (Tov-21-G) | Potency (Tov112D)

CCS(=O)(=O)N1CCC([C@@H](C)n2c(C)c(C(=O)NCc3c(OC)cc(C)[nH]c3=O)c3ccccc32)CC1
inactive: Potency (OV90) | Potency (PA-1) | Potency (SKOV3) | Potency (Tov-21-G) | Potency (Tov112D)

O=C(CCCCc1ccc2ccccc2c1)C(F)(F)F
inactive: Potency (OV90) | Potency (PA-1) | Potency (SKOV3) | Potency (Tov-21-G) | Potency (Tov112D)

O=C(CCO[C@@H]1O[C@H](CO)[C@@H](O)[C@H](O)[C@H]1O)c1ccc(O)cc1
inactive: Potency (OV90) | Potency (PA-1) | Potency (SKOV3) | Potency (Tov-21-G) | Potency (Tov112D)

CC1C/C=C/C=C\CCCCC(O)C/C=C/C(=O)O1 (stereo not given)
inactive: Potency (OV90) | Potency (PA-1) | Potency (SKOV3) | Potency (Tov-21-G) | Potency (Tov112D)

C[C@@H]1O[C@@H](O[C@H]2[C@H](O)[C@@H](O)[C@H](OC[C@H]3O[C@@H](OC(=O)[C@]45CCC(C)(C)C[C@H]4C4=CCC6[C@@]7(C)C[C@H](O)[C@H](O[C@@H]8O[C@H](CO)[C@@H](O)[C@H](O)[C@H]8O)[C@@](C)(C(=O)O)C7CC[C@@]6(C)[C@]4(C)CC5)[C@H](O[C@@H]4O[C@H](CO)[C@@H](O)[C@H](O)[C@H]4O)[C@@H](O)[C@@H]3O)O[C@@H]2CO)[C@H](O)[C@H](O)[C@H]1O (stereo not given in full)
inactive: activity change, negative = cytotoxicity (OV90) 0.564% [at 6.55 µM] | activity change, negative = cytotoxicity (PA-1) 15.2% [at 6.55 µM] | activity change, negative = cytotoxicity (SKOV3) 8.21% [at 6.55 µM] | activity change, negative = cytotoxicity (Tov-21-G) 6.93% [at 6.55 µM] | activity change, negative = cytotoxicity (Tov112D) 5.3% [at 6.55 µM]

COc1ccc(/C=C/C(=O)O[C@H]2[C@@H]3C=CO[C@@H](O[C@@H]4O[C@H](CO)[C@@H](O)[C@H](O)[C@H]4O)[C@@H]3[C@@]3(CO)O[C@@H]23)cc1O
inactive: Potency (OV90) | Potency (PA-1) | Potency (SKOV3) | Potency (Tov-21-G) | Potency (Tov112D)

CC1CC(=O)C2=C(O1)OC1(C)CCC3C(C)(C)C=CC(=O)C3(C)C1C2 (stereo not given)
inactive: Potency (OV90) | Potency (PA-1) | Potency (SKOV3) | Potency (Tov-21-G) | Potency (Tov112D)

CCOc1ccc(-c2ccc(Cn3c(CC(C)(C)C(=O)O)c(SC(C)(C)C)c4cc(OCc5ccc(C)cn5)ccc43)cc2)cn1
inactive: Potency (OV90) | Potency (PA-1) | Potency (SKOV3) | Potency (Tov-21-G) | Potency (Tov112D)

COc1cc(/C=C/c2cc(O)cc(O[C@@H]3O[C@H](CO)[C@@H](O)[C@H](O)[C@H]3O)c2)ccc1O
inactive: Potency (OV90) | Potency (PA-1) | Potency (SKOV3) | Potency (Tov-21-G) | Potency (Tov112D)

C[C@@H]1O[C@@H](O[C@H]2[C@H](OC(=O)[C@]34CCC(C)(C)C[C@H]3C3=CCC5[C@@]6(C)CC[C@H](O[C@@H]7O[C@H](CO[C@@H]8OC[C@H](O)[C@H](O)[C@H]8O)[C@@H](O)[C@H](O)[C@H]7O)C(C)(C)C6CC[C@@]5(C)[C@]3(C)C[C@H]4O)OC[C@@H](O)[C@@H]2O)[C@H](O)[C@H](O)[C@H]1O[C@@H]1OC[C@H](O)[C@H](O[C@@H]2OC[C@@H](O)[C@H](O)[C@H]2O)[C@H]1O (stereo not given in full)
inactive: activity change, negative = cytotoxicity (OV90) -10.8% [at 6.55 µM] | activity change, negative = cytotoxicity (PA-1) 1.4% [at 6.55 µM] | activity change, negative = cytotoxicity (SKOV3) 14.1% [at 6.55 µM] | activity change, negative = cytotoxicity (Tov-21-G) -9.88% [at 6.55 µM] | activity change, negative = cytotoxicity (Tov112D) 9.32% [at 6.55 µM]

O=C(/C=C/c1ccc(O)cc1)OCC1=C[C@@H](O)[C@@H]2C=CO[C@@H](O[C@@H]3O[C@H](CO)[C@@H](O)[C@H](O)[C@H]3O)[C@H]12
inactive: Potency (OV90) | Potency (PA-1) | Potency (SKOV3) | Potency (Tov-21-G) | Potency (Tov112D)

CCC(=O)N[C@@H]1Cc2ccccc2[C@H](c2ccccc2)C1
inactive: Potency (OV90) | Potency (PA-1) | Potency (SKOV3) | Potency (Tov-21-G) | Potency (Tov112D)

CCCn1cnc2c(NCc3ccccc3)nc(N[C@H](CC)CO)nc21
inactive: Potency (OV90) | Potency (PA-1) | Potency (SKOV3) | Potency (Tov-21-G) | Potency (Tov112D)
